From PubChem
LAP4-GFP MLPCN – yeast TOR pathway LAP4-GFP modulation; S. cerevisiae LAP4-GFP multiplex, flow cytometry GFP, 3 h; median GFP as percent of DMSO wells; AID 2023; hit rate 0.34% among 320,000; GFP response vs DMSO, % at 10 µM;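 active = GFP response vs DMSO above a set limit, about the screen mean plus 3 SD, cut at about 150% in these data; inconclusive = under 70 cell events counted for the yeast strain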
MEP2 TOR yeast – yeast TOR pathway MEP2-GFP modulation; S. cerevisiae MEP2-GFP strain, flow cytometry GFP, 3 h; 100% = DMSO control level; GFP response vs DMSO, % at 10 µM; hit rate 0.51% among 330,000; AID 2016;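 active = GFP response versus DMSO above a set limit, roughly screen mean plus 3 SD, cut at about 180% in these data; inconclusive = fewer than 70 cells counted for a yeast strain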;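 also: median GFP fluorescence of the barcode-gated MEP2-GFP cells per well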
RPL19A-GFP yeast – alters RPL19A-GFP fluorescence in TOR pathway yeast screen; S. cerevisiae RPL19A-GFP strain, flow cytometry, 3 h; active compounds read low; percent response vs DMSO, % at 10 µM; hit rate 0.3% among 330,000; AID 2025;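 active = percent response vs DMSO below 50%; inconclusive = fewer than 70 events counted for the yeast strain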;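 also: median channel GFP fluorescence of the barcoded RPL19A-GFP strain; lower means less RPL19A-GFP as with rapamycin TOR inhibition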
AGP1 TOR yeast – modulators of TOR pathway AGP1-GFP in S. cerevisiae; GFP response vs DMSO, % at 10 µM; hit rate 0.02% among 320,000; S. cerevisiae AGP1-GFP multiplex flow cytometry, 3 h; GFP as percent of DMSO wells; AID 2066;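 active = GFP response relative to DMSO above a set limit, near screen average plus 3 SD, cut at about 150% in these data; inconclusive = fewer than 70 cells counted for the yeast strain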;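 also: median GFP channel fluorescence of the gated AGP1 strain per well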
CIT2-GFP yeast – alters CIT2-GFP fluorescence in TOR pathway yeast screen. GFP response vs DMSO, % at 10 µM. S. cerevisiae CIT2-GFP strain, flow cytometry, 3 h; 100 means same as DMSO wells. hit rate 0.065% among 320,000;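 active = GFP response relative to DMSO above a set limit, near the screen mean plus 3 SD, cut at about 150% in these data; inconclusive = Fewer than 70 cells measured for a yeast strain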;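 also: ratio of well median GFP fluorescence to mean of DMSO wells on the plate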
Numbers stand for hits; n = inactive; u = inconclusive; x = no result given; ! = not active in a repeat; [ ] = remark or other dose. Rows were chosen to be rich in hits. Some 0.93% of all compounds tested hit in one or more screens of this group.

SMILES	LAP4-GFP MLPCN	MEP2 TOR yeast	RPL19A-GFP yeast	AGP1 TOR yeast	CIT2-GFP yeast
COC(=O)Cn1c(=O)c2c(nc(Br)n2Cc2ccccc2Cl)n(C)c1=O	n	265[may fluoresce violet]	36[may fluoresce violet]	n	u
Cn1c(CN2CCCCC2)nc2cc(NC(=O)c3ccc(Cl)cc3)ccc21	n	n	n	n	n
CCCCN(C(=O)CCC(=O)Nc1cc(C)on1)C(C(=O)NC1CCCC1)c1ccccc1OCC (stereo unspecified)	n	419.6[may fluoresce violet]	n	u	u
CC(NC(=O)CCNC(=O)c1ccc(Br)cc1)c1ccc(-n2ccnc2)cc1 (stereo unspecified)	n	n	n	n	n
CCn1c(SCC(=O)Nc2nnc(C)s2)nnc1C(C)NC(=O)c1ccccc1F (stereo unspecified)	n	225.4[may fluoresce violet]	n	u	u
c1ccc(Nc2nc(-c3ccccn3)cs2)cc1	n	n	n	n	n
CCOCCCn1c(=NC(=O)c2ccco2)c(C(=O)OCC)cc2c(=O)n3cccc(C)c3nc21	n	185.3[may fluoresce violet]	n	n	u
Cc1cccc(C(=O)OCC(=O)c2ccc(CC(=O)N3CCOCC3)s2)c1C	n	n	n	n	n
O=C(O)c1ccc([N+](=O)[O-])c2c1C(=O)c1ccccc1C2=O	n	n	n	n	n
Cc1ccc(N/C=C/C(=O)c2ccco2)c(O)c1	n	307.4[may fluoresce violet]	n	n	u
CN(CC(O)CN1CCOCC1)S(=O)(=O)O (stereo unspecified)	n	n	n	n	n
O=C(NC1CCCCC1)C(c1cccs1)N(C(=O)Cc1c[nH]c2ccccc12)c1ccc(F)cc1 (stereo unspecified)	n	n	n	n	n
COc1ccc(OC)c(S(=O)(=O)NNC(=S)Nc2ccc3c(c2)OCO3)c1	n	n	n	n	n
COc1cc2c(cc1OC)C(C(=O)Nc1cccc(C)n1)C(c1cccnc1)N(C)C2=O (stereo unspecified)	n	255.7[may fluoresce violet]	48.7[may fluoresce violet]	u	u
CCCCc1ccc(Nc2nc(N3CCOCC3)nc(N3CCOCC3)n2)cc1	n	n	n	n	n
O=C(O)c1ccc(Nc2ccc3nonc3c2[N+](=O)[O-])cc1	n	210.3[may fluoresce violet]	49.0[may fluoresce violet]	u	u
Nc1cc(N)nc(SCC(=O)N2CCc3ccccc32)n1	n	175.4	n	x	n
CC(=O)Nc1ccc(NS(=O)(=O)c2cc(-c3cnc(C4CC4)o3)ccc2C)cc1	n	n	n	n	n
c1ccc(-c2n[nH]c(-c3ccccn3)n2)cc1	n	n	n	n	n
Cc1ccc(NC(=O)c2cc3ccccc3oc2=N)cc1	n	n	n	n	n
O=C(NCC(=O)N1CCCC1)c1cccs1	151.6	n	n	n	n
Cc1cc(C)n(-c2ccc(C(=O)N3CCN(S(=O)(=O)c4ccc(C(C)C)cc4)CC3)cc2)n1	n	221[may fluoresce violet]	n	n	u
CCC(=O)N/N=C/c1ccc(-c2ccc([N+](=O)[O-])cc2)o1	n	n	n	n	n
Cc1ccc(S(=O)(=O)/N=C(/c2ccccc2)N2CCOCC2)cc1	n	n	n	n	n
Cn1nc(C(C)(C)C)c([N+](=O)[O-])c1C(=O)Nc1ccc(Br)cc1	n	n	n	n	n
SMILES	LAP4-GFP MLPCN	MEP2 TOR yeast	RPL19A-GFP yeast	AGP1 TOR yeast	CIT2-GFP yeast
CCCn1cc(S(=O)(=O)CC(=O)Nc2ccc(OCC)cc2)c2ccccc21	n	506[may fluoresce violet]	n	n	u
NC(=O)c1ccccc1OCC(=O)c1ccc(Cl)cc1	n	194.6	n	n	n
FC(F)(F)c1cnc(-c2cnc(-c3ccccn3)nc2)c(Cl)c1	155	n	n	n	n
Cn1c(=NC(=O)C(C)(C)C)sc2cccc(F)c21	n	210[may fluoresce violet]	n	n	u
CCOc1ccccc1CN1CCN(CC2=Cc3cc(OC)ccc3OC2)CC1CCO (stereo unspecified)	n	205.2[may fluoresce violet]	n	n	u
CCCn1c(N)c(C(=O)CSc2nnc(C3CC3)n2-c2ccccc2)c(=O)[nH]c1=O	n	n	n	n	n
O=Nc1c(O)c2ccccc2c2ccccc12	210.5	n	n	n	n
COCCNC(=O)C12CC3CC(C1)CC(c1ccccc1)(C3)C2	n	n	n	n	n
CCN(CC)S(=O)(=O)c1ccc2c(c1)c(=O)c(C(=O)N1CCN(c3ccccn3)CC1)cn2C	n	211[may fluoresce violet]	n	u	u
O=C(Nc1nnc(-c2ccccc2)o1)c1cc(Cl)sc1Cl	n	n	n	n	n
Cc1ccc(C(=O)NCCc2ccc(S(N)(=O)=O)cc2)o1	n	n	n	n	n
CC1(C)CC2CC(C)(CN2C(=S)Nc2ccccc2F)C1 (stereo unspecified)	n	n	n	n	n
c1ccc(C2CC(c3cccs3)=NN2c2ccccc2)cc1 (stereo unspecified)	u	u	38[may fluoresce violet]	u	u
Cc1nc(N2CCN(C)CC2)[nH]c(=O)c1Cc1cccc2ccccc12	n	n	n	n	n
Cc1c(C(=O)N2CCN(C)CC2)oc2c1C(=O)CC(C)(C)C2	n	211.9[may fluoresce violet]	n	n	u
COc1cccc(N2CCN(c3ccc4nnc(CCC(=O)Nc5ccc(F)cc5)n4n3)CC2)c1	n	238.0[may fluoresce violet]	n	u	u
Cc1nn(Cc2ccccc2)c(Cl)c1C(=O)NCc1ccc(C)n1C	n	n	n	n	n
CCOc1ccc(Nc2ccc(C(=O)O)cc2[N+](=O)[O-])cc1	160.8	n	n	n	n
CC/C(=N/NC(=O)c1ccccc1)c1ccc(OCCN2CCOCC2)cc1	n	n	n	n	n
CN(CC(=O)Nc1cccc(F)c1)C(=O)c1sc2ccccc2c1Cl	n	n	n	n	n
c1ccc(Cn2c(-c3ccco3)nc3nc4ccccc4nc32)cc1	n	n	n	n	n
O=C(Cc1ccc(Cl)cc1)Nc1ccc(NC(=O)c2ccccc2)cc1	n	n	n	n	n
C=CCN(c1nc(C)cc(OC)n1)S(=O)(=O)c1ccc(C)cc1	n	n	n	n	n
O=C(OCc1nnc(-c2ccccc2)o1)c1ccc2ccccc2n1	n	n	n	n	n
COc1ccc(C2=NN(c3ccc(C=O)cc3)C(c3ccccc3)C2)cc1 (stereo unspecified)	n	n	n	n	n
CCC(C(=O)OCC(=O)N(C)c1c(N)n(Cc2ccccc2)c(=O)[nH]c1=O)c1ccccc1 (stereo unspecified)	n	n	n	n	n
Cc1c(OC(C)C(=O)NCCCN2CCOCC2)ccc2c1oc(=O)c1ccccc12 (stereo unspecified)	n	n	26.5[may fluoresce violet]	u	u
Cc1csc(NC(=O)c2nc(-c3ccccc3)n(-c3ccccc3)n2)n1	n	223.3[may fluoresce violet]	30.1[may fluoresce violet]	n	u
C=CCn1c(=N)c(C#N)cc2c(=O)n3ccccc3nc21	n	239.9	n	u	n
